PubChem BioAssay
The source made the active and inactive calls. Unless noted, how the calls were made is not given here.

Key:
[1] = A549 cell viability effects, profiling panel, calcein-AM fluorescence, 48 h, basal (AID 1162); details: higher = more signal; further: test concentration not given here
[2] = adipocyte viability effects, profiling panel, cell-based, 3T3-L1 adipocytes, calcein-AM fluorescence, 48 h, basal (AID 1163); details: 3T3-L1 adipocytes viability, higher = more signal; further: test concentration not given here
[3] = HepG2 cell viability effects, profiling panel, calcein-AM fluorescence, 48 h, basal (AID 1164); details: higher = more signal; further: test concentration not given here
[4] = MM1S cell viability effects, profiling panel, calcein-AM fluorescence, 48 h, basal (AID 1165); details: higher = more signal;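 further: viability of MM1S multiple myeloma cells under basal unstimulated conditions; test concentration not given here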
[5] = basal RPMI8226 viability, no added stimulus, profiling panel, cell-based, calcein-AM fluorescence, 48 h, PK04 Diversity Set (AID 1166); details: RPMI8226 myeloma viability, higher = more signal;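 further: cells grown under basal conditions without added stimulus; test concentration not given here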
[6] = basal HepG2 mitochondrial membrane potential changes, profiling panel, cell-based, JC-1 fluorescence, 24 h, 100 nL compound (AID 1167); details: higher = more signal; further: test concentration not given here
[7] = basal 3T3-L1 adipocyte mitochondrial potential changes, profiling panel, cell-based, JC-1 fluorescence, 3T3-L1 adipocytes, 24 h, 100 nL compound (AID 1168); details: JC-1 mitochondrial fluorescence, higher = more signal, called active from +8 up or from −8 down; further: test concentration not given here
[8] = basal RPMI8226 mitochondrial membrane potential changes, profiling panel, cell-based, JC-1 fluorescence, 24 h, 100 nL compound (AID 1169); details: RPMI8226 myeloma, JC-1 mitochondrial potential fluorescence, higher = more signal; further: test concentration not given here
[9] = basal MM1S mitochondrial membrane potential changes, profiling panel, cell-based, JC-1 fluorescence, 24 h, 100 nL compound (AID 1170); details: higher = more signal; further: test concentration not given here
[10] = A549 lung cancer cell viability effects, profiling panel, resazurin fluorescence, 24 h, PK04 Diversity Set (AID 1171); details: higher = more signal, called active from +8 up or from −8 down; further: test concentration not given here
[11] = HepG2 liver cancer cell viability effects, profiling panel, resazurin fluorescence, 24 h, PK04 Diversity Set (AID 1172); details: higher = more signal; further: test concentration not given here
[12] = basal S. cerevisiae growth modulation, no modifier, primary screen, OD600, strain BY4716, 24 h, basal condition (AID 1173); details: OD600, 24 h, higher = more signal, called active from +8 up or from −8 down
[13] = MM1S myeloma cell viability, profiling panel, resazurin fluorescence, basal, 24 h, PK04 Diversity Set (AID 1174); details: higher = more signal, called active from +8 up or from −8 down;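 further: MM1S multiple myeloma cell line; test concentration not given here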
[14] = target: Dihydroorotate dehydrogenase (quinone), mitochondrial (Plasmodium falciparum (isolate 3D7)) (UniProt Q08210); test: PfDHODH enzyme inhibitors, primary screen, biochemical, C-terminal His tag, absorbance 600 nm (AID 1175); details: DCIP absorbance 600 nm, higher = more signal, called active from +8 up or from −8 down;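 further: recombinant parasite enzyme with a five histidine tag at its C terminus; test concentration not given here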
[15] = P. aeruginosa biofilm formation inhibitors, primary screen, strain PAO1, LB-PBS medium, absorbance 600 nm (AID 1176); further: test concentration not given here; details: P. aeruginosa PAO1 growth/biofilm, A600, 12 h; higher = more signal
[16] = S. cerevisiae RM11-1a growth modifiers, primary screen, strain RM11-1a, OD600, basal, 24 h (AID 1177); details: OD600, 24 h, higher = more signal, called active from +8 up or from −8 down;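 further: cultures grown under basal conditions with no added stressor; test concentration not given here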
[17] = E. coli acrAB mutant growth effects, primary screen, E. coli filamentation inducers, strain DRC39, OD650, 24 h (AID 1178); details: higher = more signal, called active from +8 up or from −8 down;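 further: growth measured as culture turbidity by optical density at 650 nm; test concentration not given here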
[18] = E. coli acrAB mutant growth effects, primary screen, E. coli filamentation inducers, strain DRC39, OD650, 48 h (AID 1179);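 further: screen aims at cell division blockers that make cells filament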; details: E. coli DRC39 delta-acrAB growth, higher = more signal, called active from +8 up or from −8 down
[19] = RPMI8226 myeloma cell viability, profiling panel, resazurin fluorescence, basal, 24 h, PK04 Diversity Set (AID 1180); details: higher = more signal;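 further: RPMI8826 multiple myeloma cell line at 5000 cells per well; test concentration not given here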
[20] = target: E3 ubiquitin-protein ligase XIAP (Homo sapiens) (UniProt P98170); test: XIAP binders, primary screen, biophysical, small-molecule microarray, fluorescence 635 nm (AID 1181); details: small-molecule microarray binding, higher = more signal;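 further: score merges 667 nm emission and signal to noise over triplicate slides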
Sequence of E3 ubiquitin-protein ligase XIAP (Homo sapiens) (P98170 whole entry, looked up): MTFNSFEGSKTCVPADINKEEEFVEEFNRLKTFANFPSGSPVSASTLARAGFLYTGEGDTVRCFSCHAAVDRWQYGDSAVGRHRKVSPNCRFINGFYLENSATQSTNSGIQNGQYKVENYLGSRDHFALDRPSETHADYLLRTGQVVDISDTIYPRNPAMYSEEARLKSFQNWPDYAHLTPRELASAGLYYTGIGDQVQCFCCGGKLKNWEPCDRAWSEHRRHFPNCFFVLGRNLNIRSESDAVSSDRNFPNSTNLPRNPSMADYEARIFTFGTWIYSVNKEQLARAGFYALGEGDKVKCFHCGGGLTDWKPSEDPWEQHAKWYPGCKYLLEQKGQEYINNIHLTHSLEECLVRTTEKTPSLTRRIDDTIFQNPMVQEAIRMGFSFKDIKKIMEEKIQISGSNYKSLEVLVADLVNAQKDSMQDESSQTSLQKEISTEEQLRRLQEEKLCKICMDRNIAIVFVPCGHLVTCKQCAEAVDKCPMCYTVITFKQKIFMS

Sequence of Dihydroorotate dehydrogenase (quinone), mitochondrial (Plasmodium falciparum (isolate 3D7)) (Q08210 whole entry, looked up): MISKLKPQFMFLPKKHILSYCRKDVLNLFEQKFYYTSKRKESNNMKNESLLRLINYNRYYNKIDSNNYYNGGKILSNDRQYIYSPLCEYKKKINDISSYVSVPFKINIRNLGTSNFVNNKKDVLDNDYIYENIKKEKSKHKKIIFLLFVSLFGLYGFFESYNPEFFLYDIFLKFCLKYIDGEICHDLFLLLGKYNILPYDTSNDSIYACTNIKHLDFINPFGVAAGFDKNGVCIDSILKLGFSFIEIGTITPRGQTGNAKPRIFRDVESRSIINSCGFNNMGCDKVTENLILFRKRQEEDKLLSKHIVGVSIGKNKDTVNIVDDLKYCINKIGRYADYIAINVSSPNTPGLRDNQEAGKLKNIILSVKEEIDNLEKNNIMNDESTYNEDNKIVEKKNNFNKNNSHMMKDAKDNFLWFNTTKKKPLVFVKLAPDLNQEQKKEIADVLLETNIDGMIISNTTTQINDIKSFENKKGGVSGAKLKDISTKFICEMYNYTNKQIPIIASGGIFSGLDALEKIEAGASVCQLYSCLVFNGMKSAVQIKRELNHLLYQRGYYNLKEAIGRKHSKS

SMILES	z-score [1]	z-score [2]	z-score [3]	z-score [4]	z-score [5]	z-score [6]	z-score [7]	z-score [8]	z-score [9]	z-score [10]	z-score [11]	z-score [12]	z-score [13]	composite z-score [14]	z-score [15]	z-score [16]	z-score [17]	z-score [18]	z-score [19]	composite z-score [20]
O=C1C2C=CC(C(O)c3ccc(F)cc3)N(Nc3ccccc3)C2C(=O)N1c1ccccc1 (stereo not given)	0.257	-1.66	-0.114	0.561	-0.149	-1.58	-0.0708 (inactive)	-0.0118	-1.01	-0.111 (inactive)	-1.24	-3.05 (inactive)	-1.33 (inactive)	0.485 (inactive)	0.888 (inactive)	0.723 (inactive)	-0.811 (inactive)	0.128 (inactive)	-0.535	-0.229
COCC(=C=CC[C@H](O)c1ccc(OCCO)cc1)C[C@H](O)c1cc(Cl)cc(Cl)c1O	-1.05	0.0622	-0.616	-2.31	-0.638	-0.0342	0.138 (inactive)	0.04	-1.42	0.799 (inactive)	0.751	-18 (active)	0.668 (inactive)	-4.37 (inactive)	0.354 (inactive)	-22.1 (active)	1.43 (inactive)	1.27 (inactive)	0.708	0.0724
CC(C)=CCCC(C)=CC(O)C1C=CC2C(=O)N(c3ccccc3)C(=O)C2N1Nc1ccccc1 (stereo not given)	-0.846	-1.34	-0.731	-1.77	-1.02	-2	0.224 (inactive)	-0.222	-0.236	-0.518 (inactive)	-1.4	-1.66 (inactive)	-1.49 (inactive)	0.0928 (inactive)	1.32 (inactive)	0.42 (inactive)	-0.994 (inactive)	-0.927 (inactive)	-1.56	0.0655
[N-]=[N+]=Nc1ccccc1[C@H]1OC(c2ccc(OCCCO)cc2)=N[C@@]1(CCS(=O)(=O)c1ccccc1)C(=O)O	0.318	1.69	-0.0825	-1.42	0.682	-3.45	-1.65 (inactive)	0.0104	-0.0976	0.315 (inactive)	0.181	-1.65 (inactive)	0.169 (inactive)	0.737 (inactive)	-0.319 (inactive)	-0.0777 (inactive)	2.08 (inactive)	0.499 (inactive)	0.438	0.143
CC(c1ccccc1)C(O)C1C=CC2C(=O)NC(=O)C2N1Nc1ccccn1 (stereo not given)	0.405	-0.309	0.925	-0.275	0.291	0.0592	-0.739 (inactive)	0.568	-0.533	-0.81 (inactive)	-0.987	1.34 (inactive)	-0.757 (inactive)	0.865 (inactive)	1.33 (inactive)	1.27 (inactive)	0.15 (inactive)	0.226 (inactive)	-0.806	0.0049
CCOC(=O)C[C@H]1[C@H](OC(=O)Cc2ccc3c(c2)OCO3)[C@@H](NC(=O)C2CCCCC2)c2cc(OCCCO)ccc2N1C(=O)Cc1ccc(OC)cc1	0.746	0.433	1.08	0.747	0.664	2.39	0.0143 (inactive)	-0.0561	-0.784	-0.247 (inactive)	-0.778	-0.815 (inactive)	0.184 (inactive)	-0.974 (inactive)	0.183 (inactive)	-1.53 (inactive)	0.015 (inactive)	0.424 (inactive)	0.283	0.0413
[N-]=[N+]=NCc1ccccc1[C@H]1OC(c2ccc(OCCCO)cc2)=N[C@@]1(CCS(=O)(=O)c1ccccc1)C(=O)N1CCOCC1	1.91	0.831	1.01	-0.921	0.695	-1.05	0.455 (inactive)	-0.507	-0.877	0.388 (inactive)	-0.0894	0.798 (inactive)	-0.306 (inactive)	0.274 (inactive)	0.631 (inactive)	0.686 (inactive)	0.186 (inactive)	-0.109 (inactive)	-0.8	-0.309
COC(=O)C[C@@H]1C[C@H](C)[C@]2(O1)C(=O)N(Cc1ccccc1)c1ccc(NC(C)=O)cc12	-0.0958	0.663	-0.258	0.186	-0.804	-0.0913	-0.551 (inactive)	-0.183	0.229	-0.982 (inactive)	-0.873	-1.15 (inactive)	-1.19 (inactive)	0.281 (inactive)	-0.0582 (inactive)	0.0057 (inactive)	-0.768 (inactive)	-1.33 (inactive)	-0.888	0.123
COCCOC(=O)N1C(=O)[C@@]2(c3cc(C#CC4(O)CCCCCC4)ccc31)[C@H](C(=O)N1CCCCCCC1)[C@H]1C(=O)O[C@H](c3ccccc3)[C@H](c3ccccc3)N1[C@@H]2c1ccccc1OCCO	0.424	1.64	0.504	-0.658	-1.87	-0.679	0.656 (inactive)	-0.658	-0.987	-1.1 (inactive)	-0.449	0.71 (inactive)	-0.297 (inactive)	0.969 (inactive)	1.07 (inactive)	2.36 (inactive)	-1.49 (inactive)	-1.16 (inactive)	-0.432	0.026
CCCN1C(=O)[C@@]2(CCC(=O)OC(C)(C)C)N=C(c3ccc(OCCCO)cc3)O[C@H]2c2ccccc21	-1.32	1.24	-2.09	-3.47	-4.43	0.6	2.43 (inactive)	-1.26	-0.421	-0.778 (inactive)	0.803	-1 (inactive)	-1.86 (inactive)	-0.0393 (inactive)	0.717 (inactive)	0.992 (inactive)	0.923 (inactive)	0.178 (inactive)	-3.16	0.0223
C=CCNC(=O)[C@@H]1[C@H]2C(=O)O[C@H](c3ccccc3)[C@H](c3ccccc3)N2[C@H](c2ccc(O)cc2)[C@@]12C(=O)N(C(=O)OCCOC)c1ccccc12	0.231	2.01	0.0902	-0.549	-1.52	-0.338	0.951 (inactive)	0.104	-0.0916	0.425 (inactive)	0.09	0.57 (inactive)	0.177 (inactive)	-0.186 (inactive)	0.817 (inactive)	1.01 (inactive)	-0.233 (inactive)	-0.33 (inactive)	0.209	-0.17
COCCOC(=O)N1C(=O)[C@@]2(c3ccccc31)[C@H](C(=O)Nc1nc3ccccc3s1)[C@H]1C(=O)O[C@H](c3ccccc3)[C@H](c3ccccc3)N1[C@@H]2c1ccc(OCCO)cc1	-0.257	1.73	-1.23	-2.13	-1.62	-3.14	1.68 (inactive)	-0.806	-1.57	0.18 (inactive)	0.353	1.42 (inactive)	-0.477 (inactive)	-0.691 (inactive)	3.49 (inactive)	1.75 (inactive)	0.0253 (inactive)	-0.383 (inactive)	-0.162	0.0641
CC(C)CNC(=O)[C@@H]1c2ccccc2C(=O)N(Cc2cc(C(F)(F)F)cc(C(F)(F)F)c2)[C@H]1c1ccc(CO)cc1	0.099	0.628	-0.155	0.37	-0.754	0.363	-0.861 (inactive)	0.428	1.25	-0.0372 (inactive)	-1.16	0.578 (inactive)	0.889 (inactive)	-0.697 (inactive)	-0.171 (inactive)	0.927 (inactive)	0.898 (inactive)	0.343 (inactive)	1.29	-0.198
CCCN1C(=O)[C@]2(COC(c3ccc(OCCCO)cc3)=N2)Cc2ccccc21	-0.78	0.585	0.302	-1.6	-0.688	-0.0681	-0.919 (inactive)	0.391	0.148	0.212 (inactive)	0.0036	-1.69 (inactive)	-0.543 (inactive)	-0.238 (inactive)	-0.152 (inactive)	0.235 (inactive)	-0.011 (inactive)	-0.0774 (inactive)	-0.454	-0.195
C=CCNC(=O)[C@H]1[C@@H]2C(=O)O[C@@H](c3ccccc3)[C@@H](c3ccccc3)N2[C@@H](c2ccc(O)cc2)[C@]12C(=O)N(C(=O)OCCOC)c1ccc(C#CCCO)cc12	1.07	0.482	0.802	-0.0589	0.233	0.0998	0.541 (inactive)	-1.07	0.45	-0.319 (inactive)	-0.37	-0.385 (inactive)	0.695 (inactive)	1.12 (inactive)	0.104 (inactive)	0.681 (inactive)	0.261 (inactive)	0.69 (inactive)	0.665	-0.272
COC(=O)C[C@H]1O[C@]2(C(=O)N(Cc3ccccc3)c3ccc(NC(C)=O)cc32)[C@@H](C)[C@@H]1[Si](C)(C)c1ccc(OC)cc1	-0.472	1.73	0.425	0.0926	-2.57	0.0504	1.73 (inactive)	-0.0063	0.402	-1.62 (inactive)	-1.11	0.457 (inactive)	-1.33 (inactive)	1.45 (inactive)	-0.602 (inactive)	0.952 (inactive)	-0.871 (inactive)	-0.69 (inactive)	-0.681	-0.227
Cc1ccc(F)cc1S(=O)(=O)N[C@@H]1CCN(Cc2ccc(-c3ccccc3)cc2)C1	-1.8	-1.3	-4.73	-3.15	-4.09	-1.82	-0.516 (inactive)	-0.69	-2.99	-0.464 (inactive)	-0.603	-19.1 (active)	-3.27 (inactive)	-0.427 (inactive)	0.425 (inactive)	-22.4 (active)	-20.5 (active)	-20 (active)	-2.16	0.0368
CC(C)(C)OC(=O)CC[C@@]1(C(=O)NCCN2CCOCC2)N=C(c2ccc(OCCCO)cc2)O[C@@H]1c1ccccc1	0.694	0.571	0.564	0.586	1.26	-0.0256	0.66 (inactive)	-0.707	-0.514	-0.24 (inactive)	-0.781	-0.712 (inactive)	0.596 (inactive)	-0.317 (inactive)	-0.347 (inactive)	0.572 (inactive)	1.15 (inactive)	1.32 (inactive)	0.641	0.228
